PubChem BioAssay AID504339 (National Center for Advancing Translational Sciences (NCATS), 2011)
In all, about 390,000 compounds went through this assay and about 17,000 (4.4%) were called active. Another 8% or so got no clear call; they are omitted. The list comes from a sample in which actives are over-represented; it also holds similar structures and randomly drawn compounds. Where a call stands in place of a potency, no number is given. Unmarked numbers belong to inactive results. The call rests on the fitted dose curve; in most records, active means well fitted inhibition curve with a large enough effect; inconclusive means small, poorly fitted or top-dose-only effect; inactive means no such curve, though single readings can be large or run the other way.

Target: Lysine-specific demethylase 4A (Homo sapiens) (UniProt O75164)
Assay: qHTS Assay for Inhibitors of JMJD2A-Tudor Domain; further: nearly all actives have a fitted effect of over 50% in size
Conditions: AlphaScreen JMJD2A-Tudor / H3K4me3 peptide binding; series mostly up to 114 µM
Potency means the concentration at half of the fitted maximal effect.

Chain of Lysine-specific demethylase 4A (Homo sapiens) (O75164 whole entry, looked up, the tested form may be a part): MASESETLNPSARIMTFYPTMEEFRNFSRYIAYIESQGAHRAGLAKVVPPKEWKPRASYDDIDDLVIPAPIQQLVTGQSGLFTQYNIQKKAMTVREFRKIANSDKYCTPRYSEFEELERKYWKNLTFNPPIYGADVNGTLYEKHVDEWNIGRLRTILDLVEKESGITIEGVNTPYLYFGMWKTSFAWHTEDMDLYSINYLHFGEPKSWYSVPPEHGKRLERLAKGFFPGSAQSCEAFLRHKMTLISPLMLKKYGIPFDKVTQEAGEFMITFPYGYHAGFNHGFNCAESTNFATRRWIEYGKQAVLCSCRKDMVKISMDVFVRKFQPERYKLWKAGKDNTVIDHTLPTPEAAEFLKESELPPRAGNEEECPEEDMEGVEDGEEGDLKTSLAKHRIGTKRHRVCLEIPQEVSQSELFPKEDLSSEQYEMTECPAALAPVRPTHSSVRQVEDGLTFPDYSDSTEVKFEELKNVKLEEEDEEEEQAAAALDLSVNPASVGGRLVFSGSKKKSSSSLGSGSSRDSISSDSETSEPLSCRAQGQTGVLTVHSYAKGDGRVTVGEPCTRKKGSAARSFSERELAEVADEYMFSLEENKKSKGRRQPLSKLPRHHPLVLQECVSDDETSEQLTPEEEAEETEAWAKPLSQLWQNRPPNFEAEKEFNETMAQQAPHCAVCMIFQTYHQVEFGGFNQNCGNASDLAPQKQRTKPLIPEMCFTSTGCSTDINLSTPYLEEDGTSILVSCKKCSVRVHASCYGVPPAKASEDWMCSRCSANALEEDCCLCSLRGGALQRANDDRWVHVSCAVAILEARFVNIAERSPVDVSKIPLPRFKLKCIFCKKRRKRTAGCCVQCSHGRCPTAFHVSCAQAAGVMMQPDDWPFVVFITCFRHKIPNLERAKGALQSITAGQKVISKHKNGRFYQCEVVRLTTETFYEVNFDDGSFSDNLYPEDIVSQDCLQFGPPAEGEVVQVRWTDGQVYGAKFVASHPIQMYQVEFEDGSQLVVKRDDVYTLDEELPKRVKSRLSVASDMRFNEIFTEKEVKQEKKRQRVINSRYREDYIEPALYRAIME

| Structure (SMILES) | Potency | activity change, negative = inhibition |
| --- | --- | --- |
| Cc1ccccc1NC(=O)Cn1c(=O)n(CC2CCC(C(=O)NCCc3ccccc3)CC2)c(=O)c2ccccc21 (centres undefined) | inactive | – |
| CCCc1nn2c(=O)cc(COC(=O)c3ccc(NC(=O)C(C)Oc4ccccc4)cc3)nc2s1 (centres undefined) | inactive | – |
| O=S(=O)(c1ccc(Br)cc1)c1nnn2c1nc(N1CCOCC1)c1sccc12 | inactive | – |
| COc1ccc(S(=O)(=O)NCC(=O)NC2CC2)cc1OC | inactive | – |
| Nc1scc[n+]1Cc1cccc2cccnc12 | inactive | – |
| O=C1CCc2cc(S(=O)(=O)Nc3cccc(Oc4ccccc4)c3)ccc2N1 | inactive | – |
| Cc1ccccc1CN1CCC(CNC(=O)c2cc3ccc4cccnc4c3[nH]2)CC1 | inactive | – |
| Cc1ccc(NC(=O)C(Cc2ccccc2)NS(=O)(=O)c2ccc3c(c2)oc(=O)n3C)cc1C (centres undefined) | inactive | – |
| CCC(=O)N1CCc2cc(S(=O)(=O)NC(Cc3ccccc3)C(=O)NCc3ccccc3)ccc21 (centres undefined) | inactive | – |
| COc1cc(/C=N/NC(=S)Nc2cccnc2)cc(OC)c1O | inactive | – |
| CCc1ccc(CNC(=O)c2cc3c(=O)n(CC)c4ccccc4c3s2)cc1 | inactive | – |
| COCCN(Cc1ccco1)C(=O)Cn1ncc2c([nH]c3ccccc32)c1=O | inactive | – |
| O=C(Cn1ncc2c3ccccc3n(Cc3ccccc3)c2c1=O)NC1CCCCCC1 | inactive | – |
| Cc1cc(/C=C(/C#N)C(=O)Nc2ccc(Cl)cc2)c(C)n1-c1cccnc1 | inactive | – |
| Cc1cccc(NC(=O)c2ccc(F)c(S(=O)(=O)N(C)C3CCCCC3)c2)c1 | inactive | – |
| Cc1cc(/C=N/NC(N)=O)c(C)n1C1CCCCC1 | inactive | – |
| CCCOc1ccc(NC(=O)CC2C(=O)N(c3ccccc3)C(=O)N2Cc2ccco2)cc1 (centres undefined) | inactive | – |
| Cc1ccc(CN2CCN(c3ncccn3)CC2)c(C)c1 | 14.1 µM (active) | – |
| COc1ccc(OC)c(-c2noc(N3CCN(c4cc(Cl)ccc4C)CC3)n2)c1 | inactive | – |
| CC(C)Cn1c(-c2ccc(S(=O)(=O)N3CCOCC3)cc2)csc1=Nc1cc(Cl)ccc1Cl | inactive | – |
| COc1ccc(CCNC(=O)c2ccc3c(c2)sc2nc(-c4ccc(C)cc4)cn23)cc1OC | inactive | – |
| COc1ccc(NC(C)=O)cc1NC(=O)CN1CCN(c2ccc(F)cc2)CC1 | inactive | – |

| Structure (SMILES) | Potency | activity change, negative = inhibition |
| --- | --- | --- |
| COc1ccccc1CNC(=O)Cn1nc(C)c2nn(-c3ccc(Cl)cc3)c(C)c2c1=O | inactive | – |
| Cc1ccc(NC(=O)C2CC2)cc1S(=O)(=O)N1CCOCC1 | inactive | – |
| COc1cc(OC)cc(-c2c(-c3ccc(F)cc3)c3cc(-c4ccc5cc[nH]c5c4)ccc3n2C)c1 | inactive | – |
| OC(COc1ccccc1)CN1CCN(c2cccc(Cl)c2)CC1 (centres undefined) | inactive | – |
| O=C(CN1C(=O)COc2ccc(Cl)cc21)Nc1ccc(N2CCOCC2)cc1 | inactive | – |
| COc1cc2c(cc1OC)C(c1ccccc1Br)NC(=O)C2 (centres undefined) | inactive | – |
| COc1ccc(CNCCCNCc2ccc(OC)c(OC)c2)cc1OC | inactive | – |
| COc1ccc2c(c1OC)C(=O)N(c1ccc(O)cc1)C2 | inactive | – |
| O=C(Nc1ccc(S(=O)(=O)N2CCCCC2)cc1)C1CC(=O)N(c2ccc(F)cc2)C1 (centres undefined) | inactive | – |
| CCCCOc1ccc(N(CC(=O)NCC2CCCO2)C(=O)CCC(=O)Nc2cc(C)ccn2)cc1 (centres undefined) | 70.8 µM (active) | – |
| Cc1ccc(S(=O)(=O)N(CC(=O)Nc2ccc(Cl)cc2Cl)c2ccccc2C)cc1 | inactive | – |
| CCOc1ccccc1CNC(=O)C1CCCN(S(=O)(=O)c2ccc3c(ccn3C)c2)C1 (centres undefined) | inactive | – |
| Cc1cccc(C(=O)N2CCN(S(=O)(=O)N3CCCCC3)CC2)c1 | inactive | – |
| Cc1ccc(Cl)cc1N1CCN(C(=O)CN2C(=O)COc3ccc(S(=O)(=O)N4CCOCC4)cc32)CC1 | inactive | – |
| CCOC(=O)c1ccc(NC(=O)c2nc[nH]c2C(=O)NCc2ccccc2)cc1 | inactive | – |
| COc1ccccc1NC(=O)Nc1nnc(Cc2ccc(F)cc2)s1 | inactive | – |
| COc1ccc(C2C(=O)N(C3CCCCCC3)CC(=O)N2CCc2ccc(Cl)cc2)cc1OC (centres undefined) | inactive | – |
| COc1cc(CNCc2ccc(OC)c3ccccc23)cc(OC)c1OC | 25.1 µM (active) | – |
| COc1ccc(CCOC2OC(CO)C(OC(=O)/C=C/c3ccc(O)c(OC)c3)C(O[C@H]3O[C@@H](C)[C@H](O)[C@@H](O)[C@H]3O)C2O)cc1O (some centres undefined) | inactive | – |
| COC(=O)c1sc2ncccc2c1-n1c(C)ccc1C | inactive | – |
| Clc1ccc(CN2CCCCCC2)cc1Cl | 3.98 µM (active) | – |
| COc1cc(/C=N\Nc2nc(-c3cccs3)c(NC(C)=O)s2)ccc1O | 25.1 µM (active) | – |

| Structure (SMILES) | Potency | activity change, negative = inhibition |
| --- | --- | --- |
| CC(C)c1ccc(NS(=O)(=O)c2ccc3[nH]cc(C(=O)NC4CCCC4)c(=O)c3c2)cc1 | inactive | – |
| CCOC(=O)c1c(S(=O)(=O)N2CCCC(C(=O)NCc3ccc(F)cc3)C2)c(C)n(CC)c1C (centres undefined) | inactive | – |
| COC(=O)c1ccc(N2CCOCC2)c(NC(=O)c2ccc3c(c2)OCCO3)c1 | inactive | – |
| Cc1ccc(S(=O)(=O)N2CCN(C(=O)N3CCOCC3)CC2)c(C)c1 | inactive | – |
| CCCS(=O)(=O)N1CCC(n2c(C(F)(F)F)nc3cccnc32)CC1 | inactive | – |
| Cc1cccc(N2CCN(c3ccc(NC(=O)/C=C\C(=O)O)cc3)CC2)c1 | – | -14.3% [at 11.4 µM] |
| Cc1ccc(CCNC(=O)Cn2c(-c3cccs3)cc3cc(F)ccc32)cc1 | inactive | – |
| CCN1CCN(CCCCOc2ccccc2F)CC1 | 0.794 µM (active) | – |
| O=C(CSc1nccn1-c1cccc(F)c1)NC1CCCC1 | inactive | – |
| CCOc1ccccc1NC(=O)CCS(=O)(=O)c1cccc2nsnc12 | inactive | – |
| CCOc1ccccc1NC(=S)N1CCN(c2cccc(C)c2C)CC1 | inactive | – |
| O=C(CSc1ncc(CO)n1Cc1ccc(F)cc1)NCc1ccco1 | inactive | – |
| Cc1ccccc1CSc1nnc(-c2ccccn2)n1N | 31.6 µM (active) | – |
| Cc1ccc(C(C)C)cc1OCCN1CCCC1 | 79.4 µM (active) | – |
| COc1ccc(/C=C2\CCc3ccccc3C2=O)c(OC)c1OC | inactive | – |
| CC(=O)N1CCN(CC(=O)Nc2ccc(C)c(F)c2)CC1 | 17.8 µM (active) | – |
| CCOn1c(=O)c(=O)n(O)c2ccccc21 | 44.7 µM (active) | – |
| Cc1cc(C)cc(NS(=O)(=O)c2ccc(-c3cc(C)no3)s2)c1 | inactive | – |
| Cn1c(=O)cc(OCC(=O)N2CCN(c3ccccc3)CC2)c2ccccc21 | inactive | – |
| N#Cc1c(N)sc2c1CCN(C(=O)OCc1ccccc1)C2 | 56.2 µM (active) | – |
